An excerpt weighted towards active compounds, which were near 2.3% of everything screened.
ABHD5 PLIN5 PPI = blocks binding of human ABHD5 to perilipin-5; Split G. princeps luciferase complementation, luminescence, 4 h; inhibition, % at 4 µM; 0.78% of 360,000 active; AID 602281;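 active = inhibition above the mean inhibition across every tested compound plus 3 SD, cut at about 22% in these data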
Granule exo inh = blocks lytic granule exocytosis; 0.66% of 360,000 active; TALL-104 LAMP-1 surface exposure, flow cytometry; cells stimulated with thapsigargin and PMA; inhibition, % at 10 µM;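 active = inhibition above about 55%, limit read from the data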
B2AR ag = activates human beta-2 adrenergic receptor causing internalization; P07550; Am2.2-beta2AR cells, FAP receptor internalization, flow cytometry; response, % (test concentration not listed); 0.43% of 340,000 active;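 active = response above a set limit, near 3 SD of response in nonfluorescent compounds, cut at about 42% in these data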
Target sequence (P07550 whole entry, looked up): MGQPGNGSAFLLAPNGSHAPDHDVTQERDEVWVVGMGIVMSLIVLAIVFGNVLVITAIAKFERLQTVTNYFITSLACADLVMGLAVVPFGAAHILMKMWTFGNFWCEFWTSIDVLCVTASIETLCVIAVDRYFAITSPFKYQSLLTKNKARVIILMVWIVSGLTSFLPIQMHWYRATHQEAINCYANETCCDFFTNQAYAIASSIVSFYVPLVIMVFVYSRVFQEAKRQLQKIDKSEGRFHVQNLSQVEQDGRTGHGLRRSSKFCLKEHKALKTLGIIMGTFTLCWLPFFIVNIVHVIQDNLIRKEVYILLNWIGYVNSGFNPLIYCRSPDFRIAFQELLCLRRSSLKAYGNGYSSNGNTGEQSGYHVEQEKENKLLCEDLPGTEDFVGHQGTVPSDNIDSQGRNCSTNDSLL
HTR2A ag = activates the mouse 5-HT2A serotonin receptor. CHO-K1 mHTR2A beta-arrestin complementation, luminescence; percent of 30 µM serotonin response. activation, % at 7.6 µM. 0.66% of 360,000 active. AID 624169;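 active = activation above a run cutoff, the mean activation of all tested compounds plus 3 SD, cut at about 14% in these data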
NTR1 ag = agonists of human neurotensin receptor NTR1; 0.17% of 330,000 active; NTR1-U2OS beta-arrestin-GFP spot imaging, agonist mode; AID 493036; activation, % at 20 µM;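 active = activation at or above 40% of the spot to cytoplasm intensity ratio, with at least 20 cells analyzed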
OPRM1 ag = OPRM1 agonism in mouse HTR2A counterscreen; shares compounds with HTR2A ag; U2OS OPRM1 beta-arrestin PathHunter, luminescence; DMSO 0%, DAMGO 9.3 µM 100%; activation, % at 9.3 µM; 5.3% of 2,300 active; AID 624380;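 active = mean activation above the mean of DMSO-only wells plus 3 SD, cut at about 0.5% in these data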
m5-HT2A ag conf = mouse HTR2A agonism confirmed; shares compounds with HTR2A ag; CHO-K1 PathHunter beta-arrestin recruitment, luminescence; DMSO 0%, 30 µM serotonin 100%; activation, % at 7.6 µM; 19% of 2,300 active; AID 624381;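 active = mean activation across triplicates above the hit threshold derived in the original primary screen, cut at about 15% in these data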
Granule exo CP1 = blocks lytic granule exocytosis | shares compounds with Granule exo inh | TALL-104 cells, LAMP-1 externalization, flow cytometry; stimulated with PMA plus thapsigargin | inhibition, % at 10 µM | 11% of 1,500 active | AID 651954; in the data active = inhibition above about 60%
Numbers stand for hits; n = inactive; x = no result shown.

SMILES | ABHD5 PLIN5 PPI | Granule exo inh | B2AR ag | HTR2A ag | NTR1 ag | OPRM1 ag | m5-HT2A ag conf | Granule exo CP1
CN1CCN(c2ccc(Cl)cc2NC(=O)c2ccc(=O)n(C)n2)CC1 | n | n | n | 18 | n | n | n | x
COc1cc(NC(=O)Nc2nc(C(N)Cc3ccc(C(F)(F)F)cc3)cs2)cc(OC)c1OC (configuration not stated) | n | n | x | 42.2 | x | n | 28.9 | x
CCOC(=O)C1(CCc2ccccc2)CCN(Cc2cc(OC)c(OC)cc2OC)CC1 | n | 64 | n | n | n | x | x | n
O=C1c2ccccc2C(=O)N1CC(O)COc1cccc2ccccc12 (configuration not stated) | n | n | x | n | x | x | x | x
O=C(CCCc1c[nH]c2ccccc12)NCCc1c[nH]c2ccccc12 | n | 80 | n | n | n | x | x | n
CCC(C)Nc1nc(-c2cccc(OC)c2O)nc2ccccc12 (configuration not stated) | n | 76 | n | 59 | n | n | 33 | 107
COc1cccc(CN2CCN(C(=O)c3ccco3)CC2)c1 | n | 87 | n | 37 | n | n | 109 | n
Cc1[nH]c2ccccc2c1C(c1ccccn1)N1CCC(C(N)=O)CC1 (configuration not stated) | n | 57 | n | 17 | n | n | n | n
COc1ccc(Cl)cc1-c1cc(C(=O)NCc2ccc(C(F)(F)F)cc2)[nH]n1 | n | 86 | x | n | x | x | x | n
CN(C)S(=O)(=O)c1cc([N+](=O)[O-])ccc1N1CCCCCC1 | n | n | n | n | n | x | x | x
CC(C)n1c(SCC(=O)Nc2ccc(N3CCOCC3)cc2)nnc1-c1ccco1 | n | n | n | n | n | x | x | x
COc1ccc(-c2csc(/C(C#N)=C\c3ccc(OC)c([N+](=O)[O-])c3)n2)cc1 | n | n | n | n | n | x | x | x
Cc1cn([C@H]2C[C@H](O)[C@@H](/C=C/C(=O)NCCN3CCOCC3)O2)c(=O)[nH]c1=O | n | n | x | n | x | x | x | x
C#CCOCCOCCOCCNc1nc(N2CCN(C(=O)CCCCCCCCCCNC(=O)Cn3cc(C[C@@H](C)O)nn3)CC2)nc(N2CCN(C(=O)CCCCCCCCCCNC(=O)[C@@H](CCC(=O)O)n3cc(CCCCCN)nn3)CC2)n1 | n | n | n | n | n | x | x | x
N#Cc1cc(Sc2ccccn2)c([N+](=O)[O-])cc1C#N | n | n | n | 17 | n | n | n | x
CCOC(=O)Cn1c(COc2ccccc2OC)[n+](C)c2ccccc21 | n | n | n | n | n | x | x | x
CC(C)=CCC/C(C)=C/CNC(=O)C[C@H]1C[C@H](C(=O)N2CCOCC2)[C@@]2(C)c3[nH]c4ccc(Cl)cc4c3CCN2C1=O | n | 70 | n | n | n | x | x | n
C=C(C)c1cccc(C(C)(C)NC(=O)Nc2ncccn2)c1 | n | n | n | n | n | x | x | x
CC(C)(C)C1CCC(OCC(O)CN2CCN(c3ccccn3)CC2)CC1 (configuration not stated) | n | n | n | 17.9 | n | n | 93.9 | x
COc1ccccc1CNC(=O)CN(c1ccc(C)cc1)S(=O)(=O)c1c(C)noc1C | n | n | n | 17 | n | n | n | x
CCN(CC)CCOCCOc1ccccc1F | n | n | n | n | n | x | x | x
C=CCN(c1ccccc1OC)S(=O)(=O)c1cccc(C(=O)Nc2nnc(C3CC3)s2)c1 | n | n | n | n | n | x | x | x
CCOC(=O)Cn1nnnc1CN(Cc1ccc(OC)cc1)Cc1cc2cc(C)ccc2[nH]c1=O | n | n | n | n | n | x | x | x
CCOC(=O)c1ccc(NC(=O)c2sc3nc(N4CCOCC4)c4c(c3c2N)CCCC4)cc1 | n | 93 | n | 18 | n | n | n | n
CC(c1ccccc1)N1CCN(C(=O)CCl)CC1 (configuration not stated) | n | n | n | n | n | x | x | x
SMILES | ABHD5 PLIN5 PPI | Granule exo inh | B2AR ag | HTR2A ag | NTR1 ag | OPRM1 ag | m5-HT2A ag conf | Granule exo CP1
CCc1cc2ccc(C)cc2nc1SCC(=O)NC1CCCC1 | n | 82 | n | n | n | x | x | n
CCC1=C2CC[C@H]3C(=O)N(c4ccccc4)C(=O)[C@H]3[C@H]2[C@@]2(C)C(=NCc3ccccc3)OC(=O)N2C1=O | n | n | n | n | n | x | x | x
COC(=O)c1cn(C(=O)c2cc(Br)ccc2Cl)c2ccccc12 | n | 72 | n | n | n | x | x | n
Cc1oc(-c2cc(F)ccc2F)nc1CN1CCCN(C(=O)c2ccco2)CC1 | n | n | n | n | n | x | x | x
O=C(CCl)c1ccc2[nH]c(=O)oc2c1 | n | n | n | n | n | x | x | x
CCCC1CC(C(=O)NC(C(C)Cl)C2OC(SC)C(O)C(O)C2O)N(C)C1 (configuration not stated) | n | n | n | n | n | x | x | x
CCNc1nc(NCC)nc(N(C#N)C(C)C)n1 | n | n | n | 20.1 | n | n | n | x
Clc1ncc(CN2CCN(c3ccccc3)CC2)s1 | n | n | n | 31.4 | n | n | 84.4 | x
Cc1cccc(NC(=O)COC(=O)c2nn(C)c(=O)c3ccccc23)c1C | n | n | n | n | n | x | x | x
COc1ccc(C(C(=O)NCc2ccccc2)N(Cc2cccnc2)C(=O)c2snc(C(N)=O)c2N)cc1OC (configuration not stated) | n | n | n | n | n | x | x | x
COc1ccc2c(c1OC)C(CC(C)=O)N1CCc3cc4c(cc3C1C2=O)OCO4 (configuration not stated) | n | n | x | n | x | x | x | x
CC(=O)c1c2c3c(cccc3n(C)c1=O)C(=O)c1ccccc1-2 | x | x | x | x | n | x | x | x
COC(=O)c1sc(NC(=O)c2ccco2)nc1C | n | n | n | n | n | x | x | x
Cn1c(Cl)c(C(=O)Nc2ccc(Cl)cc2)c2ccccc21 | n | 69 | n | n | n | x | x | n
COc1cc(C(c2nnnn2C(C)(C)C)N2CCN(c3nc4ccccc4s3)CC2)ccc1O (configuration not stated) | n | 58 | n | 29 | n | n | n | n
Cc1ccc(C)c(NC(=O)CCN2CCOCC2)c1 | n | n | n | 20 | n | n | n | x
CCOc1ccc(/C=N/NC(=O)c2cc(-c3cccn3C)n[nH]2)cc1 | n | n | n | n | n | x | x | x
CC(C)N1C(=O)S/C(=C/c2ccc3c(c2)n(C)c(=O)n3C)C1=O | n | n | n | n | n | x | x | x
O=C(Cc1cccc(C(F)(F)F)c1)NCc1cccc(Cl)c1 | n | n | n | 25 | n | n | n | x
COC(=O)c1cn(C(=O)c2ccc(C)cc2)c2ccccc12 | n | n | n | n | n | x | x | x
COc1ccc(C)cc1NC(=O)c1ccc(CN2CCN(c3ccccc3)CC2)cc1 | n | n | n | 36 | n | n | 61 | x
COc1ccc(CCNC(=O)C23CN(Cc4ccccc4)CC2C(c2ccc([N+](=O)[O-])cc2)=NO3)cc1 (configuration not stated) | n | 60 | n | n | n | x | x | n
CCOc1ccc(CN(C)C(=O)CNC(=O)C2CCCCC2)cc1OC | n | n | n | n | n | x | x | x
CCOC(=O)C1(CCOc2ccccc2)CCN(CCCn2cccn2)CC1 | n | 59 | n | n | n | x | x | n

Source: PubChem
